This is a sample that favours compounds with a hit; in the whole collection about 2.3% have one here.
SENP8 block-1: human SENP8 protease inhibitors, primary screen, biochemical, fluorescence, Nedd8 protein substrate, uHTS; Sentrin-specific protease 8 (Homo sapiens), Q96LD8; recombinant SENP8; inhibition, % at 20 µM; hit rate 0.64% among 360,000; AID 602440, 2012; in the data active = inhibition mostly above about 40%, no sharp cut-off; inactive = mostly below about 27%
Target sequence (Q96LD8 whole entry, looked up): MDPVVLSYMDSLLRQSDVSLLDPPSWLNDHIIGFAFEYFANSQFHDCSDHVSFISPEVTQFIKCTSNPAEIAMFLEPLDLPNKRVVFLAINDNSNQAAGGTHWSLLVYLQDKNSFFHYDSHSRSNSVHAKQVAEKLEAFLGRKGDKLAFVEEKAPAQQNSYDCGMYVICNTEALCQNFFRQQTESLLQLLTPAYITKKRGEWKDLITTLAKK
SENP8 block-2: SENP8 protease inhibitors, primary screen, biochemical, luminescence | purified SENP8, Z-RLRGG-aminoluciferin cleavage | inhibition, % at 10 µM | hit rate 1.2% among 330,000 | AID 2540, 2010; in the data active = inhibition above about 50%
SENP7 block: SENP7 protease inhibitors, primary screen, biochemical, luminescence, uHTS; Sentrin-specific protease 7 (Homo sapiens), Q9BQF6; recombinant SENP7, Z-RLRGG-aminoluciferin luminescence, 40 min; inhibition, % at 5 µM; hit rate 1.5% among 330,000; AID 434973, 2010;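 active = inhibition above about 50% at the single test dose, limit read from the data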
Target sequence (Q9BQF6 706-1050 limits assumed): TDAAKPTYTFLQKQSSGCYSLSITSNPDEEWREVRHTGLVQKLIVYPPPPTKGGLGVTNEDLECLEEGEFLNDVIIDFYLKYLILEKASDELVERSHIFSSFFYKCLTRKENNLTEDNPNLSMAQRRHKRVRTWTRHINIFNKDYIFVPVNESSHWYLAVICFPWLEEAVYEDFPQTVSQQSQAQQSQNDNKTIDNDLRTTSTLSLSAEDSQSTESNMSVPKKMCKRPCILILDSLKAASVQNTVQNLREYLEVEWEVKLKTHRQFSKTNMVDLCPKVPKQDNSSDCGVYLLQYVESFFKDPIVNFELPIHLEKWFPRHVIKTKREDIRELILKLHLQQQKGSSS
HSP90 inh: HSP90 inhibitors, primary screen, cell lysate, luminescence; hit rate 0.91% among 290,000; Rabbit reticulocyte lysate, luciferase refolding luminescence, 3 h; Heat shock protein HSP 90 (rabbit reticulocyte lysate; luciferase refolding); AID 1789, 2009; inhibition, % at 5.6 µM;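 active = inhibition above the screen-wide mean plus 3 SD, computed separately per campaign, cut at about 16% in these data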;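 note: inhibitors lower the luminescence because luciferase stays unfolded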
SENP6 block: SENP6 protease inhibitors, primary screen, biochemical, luminescence, uHTS; Sentrin-specific protease 6 (Homo sapiens), Q9GZR1; Recombinant SENP6 catalytic domain, aminoluciferin luminescence; inhibition, % at 10 µM; hit rate 1.8% among 330,000; AID 2599, 2010;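 active = inhibition above about 50% at the single tested dose, limit read from the data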
LGR2 inh: inhibitors of bursicon-induced LGR2 CRE-luciferase signal, primary screen, cell-based, HEK293, CRE-luciferase reporter, bursicon stimulation. Drosophila bursicon receptor LGR2 (rickets). bursicon-stimulated, 4 h. inhibition, % at 9.99 µM. hit rate 0.35% among 380,000. AID 720647, 2013;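 active = drop in luminescence signal, shown as inhibition above about 50% in the replicate tests, limit read from the data, passing the limit was not always enough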;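 note: agonist challenge used bursicon conditioned medium at about half maximal strength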
SENP8 conf: SENP8 protease inhibitors, retest, confirmation, biochemical, luminescence, single concentration. shares compounds with SENP7 block. Recombinant SENP8, Z-RLRGG-aminoluciferin luminescence, 60 min. inhibition, % at 12.5 µM. hit rate 40% among 6,200. AID 488912, 2010;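 active = mean inhibition across replicates above about 50%, limit read from the data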
SENP6 confirm: SENP6 protease inhibitors, confirmation, biochemical, luminescence, single concentration. hit rate 58% among 6,200. shares compounds with SENP7 block. inhibition, % at 12.5 µM. AID 488915, 2010. recombinant SENP6, Z-RLRGG-aminoluciferin luminescence
SENP7 conf: SENP7 protease inhibitors, retest, confirmation, biochemical, luminescence, single concentration; shares compounds with SENP7 block; recombinant SENP7, Z-RLRGG-aminoluciferin luminescence, 40 min; inhibition, % at 12.5 µM; hit rate 69% among 6,200; AID 488917, 2010
Casp3 SENP sel: caspase-3 protease inhibitors, confirmation, selectivity assay for SENP inhibitor project, biochemical, single concentration | purified caspase-3, Z-DEVD-aminoluciferin luminescence, 60 min | hit rate 60% among 6,200 | inhibition, % at 12.5 µM | shares compounds with SENP7 block;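 active = mean inhibition above about 50%, limit read from the data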
Luc interf: counter-screen for SENP inhibitors: luminescence interference; Pre-incubated SENP8/Z-RLRGG-aminoluciferin, luciferase luminescence interference; shares compounds with SENP7 block; inhibition, % at 12.5 µM; hit rate 39% among 6,200;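 active = mean inhibition above about 50% when retested at one dose, limit read from the data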
Hits are given with their value.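 Rule for the calls, unless noted: active = mean inhibition above about 50% in the one-dose retest (limit read from the data); inactive = the rest.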

S=C1NC(c2ccccc2)N2C(=S)NC(c3ccccc3)N12 (stereo not drawn) was read as SENP8 block-1 inactive, SENP8 block-2 inactive, SENP7 block 52, HSP90 inh inactive, SENP6 block 69, SENP8 conf inactive, SENP6 confirm inactive, SENP7 conf inactive, Casp3 SENP sel inactive and Luc interf inactive.
Screening CO[C@@H]1CN(C)C(=O)c2cc(NC(=O)C3CC3)ccc2OC[C@@H](C)N(CCC(F)(F)F)C[C@@H]1C returned LGR2 inh inactive.
CN(C)c1ccc(NC(=O)C[n+]2ccccc2)cc1 was read as SENP8 block-1 inactive, SENP8 block-2 inactive, SENP7 block inactive, HSP90 inh inactive, SENP6 block inactive and LGR2 inh inactive.
For O=C(C[C@@H]1C=C[C@H](NC(=O)Nc2ccc(C(F)(F)F)cc2)[C@@H](CO)O1)NCc1cc(F)cc(F)c1 the results were LGR2 inh inactive.
For C[C@H](CO)N1C[C@H](C)[C@@H](CN(C)C(=O)Nc2ccc(C(F)(F)F)cc2)Oc2ncc(C#C[C@@H](C)O)cc2C1=O the results were LGR2 inh inactive.
For O=C(Nc1ccc(F)cc1)C1CCCO1 (stereo not drawn) the results were SENP8 block-1 inactive, SENP8 block-2 inactive, SENP7 block inactive, HSP90 inh inactive, SENP6 block inactive and LGR2 inh inactive.
Nc1c2c(nc3sc4c(c13)CCCC4)-c1ccccc1CC2 was read as SENP8 block-1 inactive, SENP8 block-2 92, SENP7 block 90, HSP90 inh inactive, SENP6 block 92, LGR2 inh inactive, SENP8 conf inactive, SENP6 confirm 93, SENP7 conf 96, Casp3 SENP sel 82 and Luc interf inactive.
For Cc1noc(C)c1NC(=O)N(C)C[C@H]1Oc2ccc(NC(=O)c3ccncc3)cc2CC(=O)N([C@H](C)CO)C[C@@H]1C the results were LGR2 inh inactive.
Cc1ccc(S(=O)(=O)Nc2ccc3c(c2)CC(=O)N([C@@H](C)CO)C[C@@H](C)[C@H](CN(C)C(=O)Nc2ccc(C(F)(F)F)cc2)O3)cc1 was read as LGR2 inh inactive.
Screening N/C(=N\OC(=O)COc1cc(Cl)c(Cl)cc1Cl)c1ccccn1 returned SENP8 block-1 inactive, SENP8 block-2 57.8, SENP7 block 77.0, HSP90 inh inactive, SENP6 block 78.8, LGR2 inh inactive, SENP8 conf inactive, SENP6 confirm 54.7, SENP7 conf inactive, Casp3 SENP sel 52.3 and Luc interf inactive.
For CCOc1ccc(N/C(N)=N/c2nc(CSc3nnc(C)s3)cc(=O)[nH]2)cc1 the results were SENP8 block-1 inactive, SENP8 block-2 inactive, SENP7 block inactive, HSP90 inh inactive, SENP6 block 55, LGR2 inh inactive, SENP8 conf inactive, SENP6 confirm inactive, SENP7 conf inactive, Casp3 SENP sel inactive and Luc interf inactive.
`CO[C@H]1CN(C)C(=O)c2ccc(NC(=O)C3CC3)cc2OC[C@@H](C)N(C(=O)c2ccncc2)C[C@H]1C` gave LGR2 inh inactive.
Screening COc1ccc2c3c([nH]c2c1)[C@@H](CO)N(C(=O)C1CCCCC1)CC31CN(C(=O)NC(C)C)C1 returned LGR2 inh inactive.
Screening COc1ccc(/C=C2/SC(=S)N(CCC(=O)O)C2=O)cc1 returned SENP8 block-1 inactive, SENP8 block-2 98, SENP7 block 85, HSP90 inh inactive, SENP6 block 98, LGR2 inh inactive, SENP8 conf 98, SENP6 confirm 100, SENP7 conf 104, Casp3 SENP sel 65 and Luc interf 81.
For CO[C@H]1CN(C)C(=O)c2cc(NC(=O)C3CCCC3)ccc2OC[C@@H](C)N(CC2CC2)C[C@H]1C the results were LGR2 inh inactive.
O=C(/C=C/Nc1cccc(O)c1)c1ccccc1 was read as SENP8 block-1 inactive, SENP8 block-2 96, SENP7 block 98, HSP90 inh inactive, SENP6 block 97, SENP8 conf 99, SENP6 confirm 99, SENP7 conf 103, Casp3 SENP sel 97 and Luc interf 98.
Cc1cc(C(=O)NC(C)c2ccc3c(c2)OCO3)cs1 (stereo not drawn) was read as SENP8 block-1 inactive, SENP8 block-2 inactive, SENP7 block inactive, HSP90 inh inactive, SENP6 block inactive and LGR2 inh inactive.
CCCNC(=O)Nc1ccc2c(c1)C(=O)N(C)C[C@@H](OC)[C@@H](C)CN(CCC)[C@@H](C)CO2 was read as LGR2 inh inactive.
O=c1oc2ccccc2cc1-c1nc2c(s1)CCCC2 was read as SENP8 block-1 inactive, SENP8 block-2 94, SENP7 block 99, HSP90 inh inactive, SENP6 block inactive, LGR2 inh inactive, SENP8 conf inactive, SENP6 confirm inactive, SENP7 conf 100, Casp3 SENP sel 84 and Luc interf inactive.
O=c1oc2ccccc2cc1-c1nc(-c2ccccc2)no1 was read as SENP8 block-1 inactive, SENP8 block-2 57, SENP7 block 82, HSP90 inh inactive, SENP6 block inactive, SENP8 conf inactive, SENP6 confirm inactive, SENP7 conf inactive, Casp3 SENP sel inactive and Luc interf inactive.
C[C@@H]1CN([C@H](C)CO)C(=O)Cc2cc(NC(=O)Nc3ccccc3)ccc2O[C@@H]1CN(C)C(=O)Nc1ccc(F)cc1 was read as LGR2 inh inactive.
For C/C(=N/OC(=O)c1ccccc1)c1oc(C)nc1C the results were SENP8 block-1 inactive, SENP8 block-2 inactive, SENP7 block 78, HSP90 inh inactive, SENP6 block 62, LGR2 inh inactive, SENP8 conf 67, SENP6 confirm 67, SENP7 conf 90, Casp3 SENP sel 87 and Luc interf 52.
Screening CCCC(=O)Nc1ccc2c(c1)OC[C@H](C)N(C(=O)c1cnccn1)C[C@@H](C)[C@H](OC)CN(C)C2=O returned LGR2 inh inactive.

Compound activity (PubChem)
